Screening results deposited in PubChem BioAssay by National Center for Advancing Translational Sciences (NCATS).
Pf Dd2 inh: blocks in vitro growth of P. falciparum Dd2. P. falciparum Dd2 growth, SYBR Green, 72 h. Potency, µM (titrated, usually from 28.9 µM), for inactives: at the top dose activity, negative = inhibition, actives largely listed as inhibitors. 4.3% of 120,000 active; active means well fitted inhibition curve with a large enough effect;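 further: plate controls were DMSO vehicle for no effect and reference drug for full effect; nearly all actives have a fitted effect of over 65% in size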
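Infected erythrocytes (Dd2, 0.3% parasitemia, 2.5% hematocrit final) are added to compound in RPMI-1640/Albumax II medium, grown 72 h at 37C in low oxygen, then lysed with saponin/Triton-X containing SYBR Green and read by fluorescence.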
* = called active by the depositor; i = inactive; [ ] = dose if it differs, or a comment. Only a selection was taken, and hits are over-represented in it overall. Potency means the concentration at half of the fitted maximal effect.

SMILES	Pf Dd2 inh
C=CCC(=O)N1CCOC(CCCC(C)C)C1 (configuration not stated)	-30%
Cc1cc(C)n(CCC(=O)N2CCC(N3C[C@H](O)C[C@H]3C(=O)NC3CCCCC3)CC2)n1	-24%
COCCOc1ccc2c(n1)CCN(C(=O)c1cccnc1)C2	29%
CCNC(=O)N1CCc2nc(N3CCN(C)CC3)sc2C1	16%
CCc1noc(-c2cn(C3CCN(C(=O)c4cccn4C)CC3)nn2)n1	i
O=C(O)C1CCc2nnc(C3CCCN(C(=O)c4ccc(C(F)(F)F)cc4)C3)n21 (configuration not stated)	4%
CCN1c2cc(C(=O)NCc3cc(F)ccc3F)ccc2C(=O)N2CCCCC21 (configuration not stated)	4µM*
COc1cccc(CCC(=O)N2CCC3(CC2)N=C(c2ccccc2)NO3)c1	11µM*
CCOC(=O)C1(Cc2ccc(OC)cc2)CCN(C(=O)c2cccc(Cl)c2)CC1	i
CCn1cnnc1CC1CCN(C(=O)NC)C1 (configuration not stated)	22%
COc1ncccc1-c1nc(-c2c(C)noc2C)cc2c1cc(C)n2C	i
COCCNc1nc(-c2c(C)noc2C)cc2cc(C(C)C)oc12	-8%[44.1 µM]
CCCc1ccc2oc(C(=O)NCCc3nncn3CC)c(C)c2c1	-21%
COc1ccc(NC(=O)Nc2ccc(C)n(CC(=O)NCC(C)C)c2=O)cc1	2%
CN1CCC2(CC1)CN(C(=O)c1cncc(Br)c1)Cc1ccccc1O2	-3%
CN1C(=O)CC(C(=O)O)C12CCN(Cc1cnn(C)c1)CC2 (configuration not stated)	-2%
CCn1ncc(N2CCCC(CC(=O)N(C)Cc3ccccc3)C2)cc1=O (configuration not stated)	i
COc1ccc(C[C@H](NC(=O)C2=C[C@@H](NC(=O)CC3(CC(=O)O)CCCC3)[C@@H](O)[C@H](O)C2)C(N)=O)cc1	14%
CCOCCCNc1nc2cc(OC)c(OC)cc2c2nc(-c3ccccc3)nn12	0.28µM*
COc1ccc(Cl)cc1C(=O)N1CCC2(CC1)NC(=O)N(c1ccccc1)N2	-19%
CNCCN1C(=O)CC[C@H]2CN(C(=O)CCN3CCCCO3)CC[C@H]21	0%
COc1ccccc1NC(=O)C1CCCN(c2nnc(C)c3c(C)n(-c4ccccc4)nc23)C1 (configuration not stated)	-5%
CCN(CC)Cc1nc(C2(O)CCN(CCC(C)C)CC2)cs1	16µM*
O=C1CC(c2ccccc2)N(C(=O)C2CC2)CCCCCCN1 (configuration not stated)	-9%
COc1ccc(OC)c(CN2CC(Oc3ccccc3C(=O)NCc3ccccc3)C2)c1	1.8µM*
SMILES	Pf Dd2 inh
Cc1noc(-c2ccc3c(c2)OCO3)c1C(=O)N1CCC(Cc2ccccc2)CC1	i
Cc1cc(C)c(NC(=O)Nc2csc3c2CCCC3)c(C)c1	86%[5.79 µM]
O=C(Nc1cccc(Cl)c1)c1cnc2c(c1)N([S+](=O)([O-])c1cccnc1)CCC2	11µM*
Cc1ccc(C(=O)N2CC(Oc3ccc4c(c3)OCO4)C2)cc1	i
COc1ccc(C(=O)NC2CCCN(c3cc(-c4ccc(F)cc4)[nH]n3)C2)cc1 (configuration not stated)	-11%
O=C(Nc1ccccc1Cl)N1CCC(Oc2ncccc2C(=O)N2CCOCC2)C1 (configuration not stated)	i
O=C(Nc1cccc(Cl)c1Cl)c1ccc2c(c1)N(Cc1cccc(Cl)c1)C(=O)c1ccccc1S2=O (configuration not stated)	66%[0.594 µM]
COc1ccc(-c2onc(C)c2C(=O)N2CCC(Cc3ccc(F)cc3)CC2)cc1	-5%
CC(=O)NC[C@H]1O[C@@H](CC(=O)NC(C)C)[C@H](O)[C@@H]1O	25%[44.1 µM]
CCN(CC)c1cc(CCC(=O)NCc2ccc(Cl)cc2)ccn1	5µM*
COc1ccc(-c2noc([C@@H](C)NC(=O)c3cc(C)n(C)n3)c2C(=O)O)cc1	-18%[44.1 µM]
Cn1ccc(C(=O)N2CCC(c3nnc4n3C(C(=O)NCc3ccc(F)cc3)CC4)CC2)n1 (configuration not stated)	8%
O=C(C1CCCC1)N1CC2(CCN(Cc3cccnc3)CC2)Cc2ccccc21	10µM*
Cc1ccc(-c2ncc(C(=O)Nc3cc(F)cc(F)c3)c(-c3ccncc3)n2)cc1	-28%
CC(=O)N1CCC(Cc2ccc(C(=O)NCc3cn[nH]c3C)cc2)CC1	-21%
CC(CCc1ccccc1)NC(=O)Cn1cccc1-c1nc(-c2ccccc2)no1 (configuration not stated)	3%
COCc1cn(C[C@H]2C[C@@H](NS(C)(=O)=O)[C@H](O)[C@@H]2O)nn1	38%[44.1 µM]
O=C(NCc1ccccc1)C1COC2(CCN(C(=O)c3ccccc3F)CC2)N1C(=O)c1ccco1 (configuration not stated)	-28%
COC[C@@H]1CN(Cc2ccc(Br)o2)C[C@H]1C(=O)NC1CC1	1%
CCOC(=O)C1CCCN(C(=O)CC(c2cccc([N+](=O)[O-])c2)c2c[nH]c3c(CC)cccc23)C1 (configuration not stated)	13µM*
CCn1cc(CN2C[C@@H](CO)[C@H](NC(=O)COC)C2)cn1	13%
O=C1CC(c2ccccc2)N(C(=O)C2CC2)CCCN(C(=O)COc2ccccc2)CCN1 (configuration not stated)	i
CCCn1cc(C(=O)NC(C)c2cnn(-c3cccc(F)c3)c2C)c(C)n1 (configuration not stated)	-5%
Cc1nc2ccccn2c1C(=O)NC(C)c1cnn(-c2ccccn2)c1C (configuration not stated)	0%
CCC(=O)NCC1c2cc(OC)c(OC)cc2CCN1C(=O)Nc1cccc(C)c1 (configuration not stated)	i
SMILES	Pf Dd2 inh
CC(CCc1ccccc1)NC(=O)Cn1ncc2c3ccccc3n(Cc3ccccc3F)c2c1=O (configuration not stated)	-16%
c1ccc(CNc2nc3ccccc3c3nc(-c4ccccc4)nn23)cc1	8.9µM*
O=C(NCc1ccc(F)cc1)C1CCc2nnc(C3CCN(C(=O)C4CC4)CC3)n21 (configuration not stated)	31%
CCOC(=O)CCNC(=O)N1CCCC1c1noc(COc2ccc(F)cc2)n1 (configuration not stated)	35%
COc1ccc(Nc2c(-c3cc(Br)ccc3O)nc3ncccn23)cc1OC	1.3µM*
CC(C)CC(=O)N1CCC2(CC1)NCCc1c2[nH]c2ccccc12	-15%
COc1ccc(C(=O)N2CCCC3(CNc4ccccc4[S+](=O)([O-])N3)C2)cc1 (configuration not stated)	6%
CC1(C)[C@H](Cc2cc(CN3CCOCC3)on2)C[C@@H]1NC(=O)Nc1ccc(F)cc1	i
COCCNc1ccc(-c2noc([C@@H]3CCCN3C3CCC3)n2)cn1	i
CCNC(=O)[C@@H]1C[C@@H](NC(=O)CN2CCOCC2)CN1Cc1ccc(C)o1	2%
COc1ccc(CNC(=O)N2CC[C@@](O)(C3CCC3)[C@H](C)C2)cc1	-11%
Cc1cc(C)c(NC(=O)CN2C(=O)C3(SCC(=O)N3c3ccc(F)cc3)c3ccccc32)c(C)c1 (configuration not stated)	10µM*
O=C(Nc1ccc2c(N3CCOCC3)ncnc2c1)c1cccc(Br)c1	0.89µM*
O=C(c1ccc(Cl)cc1)N1CCN(c2cc(-c3ccc(F)cc3)[nH]n2)CC1	-5%
O=C(Nc1ccccc1)c1cccc2c(=O)c3c([nH]c12)CCCC3	4.5µM*
CCCCC(=O)N1CCC2(CC1)SCC(=O)N2c1ccc(OC)cc1	-17%
O=C(Nc1ccc(F)cc1)C1CC(=O)N(c2n[nH]c3cc(Br)ccc23)C1 (configuration not stated)	-1%
O=C(NCCc1ccncc1)C1CN(Cc2cccnc2)CC12CCOCC2 (configuration not stated)	-9%
O=C(CSc1nc2cc(C(=O)NC3CCCC3)ccc2c(=O)n1CC1CCCO1)c1ccc(F)cc1 (configuration not stated)	-26%
COCCOC1CCN(S(=O)(=O)Cc2ccccc2F)CC1	13%
CCC1=NS(=O)(=O)c2cc(NC(=O)C3CC3)ccc2N1CC(C)C	4.5µM*
O=C(COc1ccc(F)cc1F)N1CCCC(Cc2nc3ccccc3[nH]2)C1 (configuration not stated)	i
O=C(Nc1cccc(F)c1)C1CCN(C(=O)N2CC3CC(C2)[C@H]2CCCC(=O)N2C3)CC1 (some centres not stated)	-18%
